# Source: PubChem BioAssay (Tox21)
# Results filed as inconclusive are left out. Entries that show only a call come without a potency. Values without a mark were called inactive. The source made the active and inactive calls. The call rests on the fitted dose curve; in most records, active means well fitted curve in the direction sought with a large enough effect in the repeat runs; inconclusive means weak or mixed curves; inactive means no such curve, though single readings can be large; an effect the other way counts as inactive or inconclusive.
# Experiments:
# [1] = A CellTox Green Cytotoxicity Assay to monitor cytotoxicity in HEK293 cells - 40 hour (AID 1224871); further: nearly all actives have a fitted effect of over 45% in size
# How it was run: (§1)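 Fluorescence from a DNA-binding dye excluded by viable cells was measured repeatedly in the same HEK293 wells (600 cells/well) during continuous compound exposure at 37 C. Each assay gives one read point: 0, 8, 16, 24, 32 or 40 h.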
# [2] = qHTS RealTime-Glo MT Cell Viability Assay in HEK293 cells - 16 hour (AID 1224872); further: top concentration of the series differs between compounds; nearly all actives have a fitted effect of over 50% in size
# How it was run: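 Tox21 10K qHTS, HEK293, 600 cells/well, RealTime-Glo reagent co-dispensed with cells; 5 h preincubation, compound by pintool, 37 C, luminescence at 0–40 h.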
# [3] = qHTS RealTime-Glo MT Cell Viability Assay in HepG2 cells - 8 hour (AID 1224873); further: nearly all actives have a fitted effect of over 55% in size
# How it was run: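 HepG2 cells (600/well) mixed with RealTime-Glo MT reagent, settled 5 h at 37 C/5% CO2 before compound addition. Nonlytic NanoLuc luminescence from viable-cell prosubstrate reduction read repeatedly during 40 h treatment at 37 C.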
# [4] = qHTS RealTime-Glo MT Cell Viability Assay in HEK293 cells - 40 hour (AID 1224874); settings: RealTime-Glo luminescence; max response: hits give low values; further: nearly all actives have a fitted effect of over 50% in size; further: potency means the concentration at half of the fitted maximal effect
# How it was run: (§2)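 Luminescence, which tracks viable cell number through reduction of the prosubstrate to a NanoLuc substrate, was read over continuous 37 C culture. Cells (600/well) were premixed with reagent and rested 5 h before 23 nL of compound in DMSO was pinned.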
# [5] = A CellTox Green Cytotoxicity Assay to monitor cytotoxicity in HepG2 cells - 16 hour (AID 1224876); further: nearly all actives have a fitted effect of over 45% in size
# How it was run: (§3)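 Real-time cytotoxicity: fluorescence of a cell-impermeant cyanine dye binding DNA of dead HepG2 cells, measured repeatedly (0–40 h) during compound exposure at 37 C. Cells seeded 600/well with reagent, dosed after 5 h.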
# [6] = qHTS RealTime-Glo MT Cell Viability Assay in HepG2 cells - 32 hour (AID 1224877); further: nearly all actives have a fitted effect of over 55% in size
# How it was run: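 Cells + NanoLuc/prosubstrate dispensed (600 cells/well) → 5 h at 37 C/5% CO2 → compounds in DMSO transferred → 40 h incubation at 37 C, luminescence read at 0, 8, 16, 24, 32, 40 h.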
# [7] = A CellTox Green Cytotoxicity Assay to monitor cytotoxicity in HepG2 cells - 24 hour (AID 1224878); further: nearly all actives have a fitted effect of over 45% in size
# How it was run: as §3
# [8] = A CellTox Green Cytotoxicity Assay to monitor cytotoxicity in HepG2 cells - 40 hour (AID 1224879); further: nearly all actives have a fitted effect of over 40% in size
# How it was run: as §3
# [9] = qHTS RealTime-Glo MT Cell Viability Assay in HEK293 cells - 0 hour (AID 1224880); further: top concentration of the series differs between compounds; nearly all actives have a fitted effect of over 45% in size
# How it was run: as §2
# [10] = A CellTox Green Cytotoxicity Assay to monitor cytotoxicity in HEK293 cells - 24 hour (AID 1224875)
# How it was run: as §1
smiles,measurement,setting,value
CCN[C@H]1C[C@H](C)S(=O)(=O)c2sc(S(N)(=O)=O)cc21,Potency,[1],inactive
same,Potency,[2],inactive
same,outcome,[3],inactive
same,max response,[4],-0.522%
same,outcome,[5],inactive
same,Potency,[6],inactive
same,outcome,[7],inactive
same,Potency,[8],inactive
same,Potency,[9],inactive
O=S(=O)(O)c1cccc2ccccc12,Potency,[1],inactive
same,Potency,[2],inactive
same,outcome,[3],inactive
same,max response,[4],14.6%
same,outcome,[5],inactive
same,Potency,[6],inactive
same,outcome,[7],inactive
same,Potency,[9],inactive
CCCOC(=O)CC,Potency,[1],inactive
same,outcome,[3],inactive
same,max response,[4],8.31%
same,outcome,[10],inactive
same,outcome,[5],inactive
same,Potency,[6],inactive
same,outcome,[7],inactive
same,Potency,[8],inactive
same,Potency,[9],inactive
NCCCC(N)(C(=O)O)C(F)F (stereo unspecified),Potency,[1],inactive
same,outcome,[3],inactive
same,max response,[4],0.24%
same,outcome,[10],inactive
same,outcome,[5],inactive
same,Potency,[6],inactive
same,outcome,[7],inactive
same,Potency,[8],inactive
CC1(C)[C@@H]2CC[C@@]1(C)[C@H](O)C2,Potency,[1],inactive
same,Potency,[2],inactive
same,outcome,[3],inactive
same,max response,[4],2.75%
same,outcome,[5],inactive
same,Potency,[6],inactive
same,outcome,[7],inactive
same,Potency,[9],inactive
CC1=NN(c2cc(S(=O)(=O)O)ccc2Cl)C(=O)C1N=Nc1ccccc1 (stereo unspecified),Potency,[1],inactive
same,outcome,[3],inactive
same,max response,[4],8.94%
same,outcome,[10],inactive
same,outcome,[5],inactive
same,Potency,[6],inactive
same,outcome,[7],inactive
same,Potency,[8],inactive
same,Potency,[9],inactive
CCOC(=O)COC(=O)c1ccccc1C(=O)OCC,Potency,[1],inactive
same,Potency,[2],inactive
same,outcome,[3],inactive
same,max response,[4],11%
same,outcome,[5],inactive
same,Potency,[6],inactive
same,outcome,[7],inactive
same,Potency,[9],inactive
CN1CCC(=C2c3ccccc3CCc3cccnc32)CC1,Potency,[1],inactive
same,outcome,[3],inactive
same,max response,[4],-11%
same,outcome,[10],inactive
same,outcome,[5],inactive
same,Potency,[6],inactive
same,outcome,[7],inactive
same,Potency,[8],inactive
same,Potency,[9],inactive
CC(CO)(CO)[N+](=O)[O-],Potency,[1],inactive
same,Potency,[2],inactive
same,outcome,[3],inactive
same,max response,[4],3.85%
same,outcome,[5],inactive
same,Potency,[6],inactive
same,outcome,[7],inactive
same,Potency,[8],inactive
same,Potency,[9],inactive
Nc1ccn([C@@H]2O[C@H](CO)[C@@H](O)C2(F)F)c(=O)n1,Potency,[1],inactive
same,outcome,[3],inactive
same,Potency,[4],756 nM (active)
same,outcome,[10],inactive
same,outcome,[5],inactive
same,Potency,[6],inactive
same,outcome,[7],inactive
same,Potency,[8],inactive
same,Potency,[9],inactive
NCCCC[C@H](N[C@@H](CCc1ccccc1)C(=O)O)C(=O)N1CCC[C@H]1C(=O)O,Potency,[1],inactive
same,Potency,[2],inactive
same,outcome,[3],inactive
same,outcome,[10],inactive
same,outcome,[5],inactive
same,Potency,[6],inactive
same,outcome,[7],inactive
same,Potency,[8],inactive
same,Potency,[9],inactive
CCCCCCCC1CCCC1=O (stereo unspecified),Potency,[1],inactive
same,outcome,[3],inactive
same,max response,[4],18.6%
same,outcome,[10],inactive
same,outcome,[5],inactive
same,Potency,[6],inactive
same,outcome,[7],inactive
same,Potency,[8],inactive
same,Potency,[9],inactive
C[N+]12CCC(CC1)C(OC(=O)C(O)(c1ccccc1)c1ccccc1)C2 (stereo unspecified),Potency,[1],inactive
same,Potency,[2],inactive
same,outcome,[3],inactive
same,max response,[4],4.99%
same,outcome,[5],inactive
same,Potency,[6],inactive
same,outcome,[7],inactive
same,Potency,[8],inactive
same,Potency,[9],inactive
CC1=CC(=O)[C@H]2C[C@@H]1C2(C)C,Potency,[1],inactive
same,outcome,[3],inactive
same,max response,[4],-1.77%
same,outcome,[10],inactive
same,outcome,[5],inactive
same,Potency,[6],inactive
same,outcome,[7],inactive
same,Potency,[8],inactive
same,Potency,[9],inactive
CCN[C@@H]1C[C@H](N)[C@@H](OC2OC(CN)=CCC2N)[C@H](O)[C@H]1O[C@H]1OC[C@](C)(O)[C@H](NC)[C@H]1O (stereo partly specified),cytotoxicity increase,[1],6.9% [at 0.29 µM]
same,"viability change, negative = cytotoxic",[3],0.243% [at 0.29 µM]
same,max response,[4],5.87%
same,activity change,[10],6.99% [at 0.29 µM]
same,cytotoxicity increase,[5],-0.147% [at 0.29 µM]
same,"activity change, negative = cytotoxic",[6],1.75% [at 0.29 µM]
same,cytotoxicity,[7],-2.12% [at 0.29 µM]
same,cytotoxicity increase,[8],-8.46% [at 0.29 µM]
same,"activity change, negative = cytotoxicity",[9],1.44% [at 0.29 µM]
CC(C)C[C@@H](N)C(=O)O,cytotoxicity increase,[1],-2.15% [at 15.8 µM]
same,"activity change, negative = cytotoxicity",[2],5.2% [at 15.8 µM]
same,"viability change, negative = cytotoxic",[3],0.12% [at 15.8 µM]
same,max response,[4],5.97%
same,cytotoxicity increase,[5],-14.3% [at 15.8 µM]
same,"activity change, negative = cytotoxic",[6],4.67% [at 15.8 µM]
same,cytotoxicity,[7],-14.3% [at 15.8 µM]
same,cytotoxicity increase,[8],0.791% [at 15.8 µM]
same,"activity change, negative = cytotoxicity",[9],5.62% [at 15.8 µM]
CCC1C(=O)OCC1Cc1cncn1C (stereo unspecified),Potency,[1],inactive
same,outcome,[3],inactive
same,max response,[4],0.511%
same,outcome,[10],inactive
same,outcome,[5],inactive
same,Potency,[6],inactive
same,outcome,[7],inactive
same,Potency,[8],inactive
CC(N)C12CC3CC(CC(C3)C1)C2 (stereo unspecified),Potency,[1],inactive
same,outcome,[3],inactive
same,max response,[4],-3.62%
same,outcome,[10],inactive
same,outcome,[5],inactive
same,Potency,[6],inactive
same,outcome,[7],inactive
same,Potency,[8],inactive
same,Potency,[9],inactive
O=S(=O)(O)c1cccc(S(=O)(=O)O)c1,Potency,[1],inactive
same,Potency,[2],inactive
same,outcome,[3],inactive
same,max response,[4],15.6%
same,outcome,[5],inactive
same,Potency,[6],inactive
same,outcome,[7],inactive
same,Potency,[8],inactive
same,Potency,[9],inactive
O=C(O)c1cn(C2CC2)c2cc(N3CCNCC3)c(F)cc2c1=O,Potency,[1],inactive
same,Potency,[2],inactive
same,outcome,[3],inactive
same,outcome,[10],inactive
same,outcome,[5],inactive
same,Potency,[6],inactive
same,outcome,[7],inactive
same,Potency,[8],inactive
same,Potency,[9],inactive
O=S(=O)(O)c1cc(O)c(O)c(S(=O)(=O)O)c1,Potency,[1],inactive
same,Potency,[2],inactive
same,outcome,[3],inactive
same,max response,[4],0.173%
same,outcome,[5],inactive
same,Potency,[6],inactive
same,outcome,[7],inactive
same,Potency,[8],inactive
same,Potency,[9],inactive
CC(C)c1ccc2ncccc2c1,Potency,[1],inactive
same,outcome,[3],inactive
same,max response,[4],-0.522%
same,outcome,[10],inactive
same,outcome,[5],inactive
same,Potency,[6],inactive
same,outcome,[7],inactive
same,Potency,[8],inactive
O=C(O)CCSCCC(=O)O,Potency,[1],inactive
same,Potency,[2],inactive
same,outcome,[3],inactive
same,max response,[4],0.716%
same,outcome,[5],inactive
same,Potency,[6],inactive
same,outcome,[7],inactive
same,Potency,[8],inactive
same,Potency,[9],inactive
